# From the supplement of paper PMC8728848
# The entries come from a sample that favours the strongest signals as a whole.
# What was measured:
# Assay in all cases: glycan array binding signal (z-score within array); higher = stronger binding
# Settings in all cases: glycan notation: IUPAC condensed, linker removed
# [1] = target: Fuc(a1-2)Gal(b1-3)GalNAc(b1-3)Gal(a1-4)Gal(b1-4)Glc
# Summary of the method: (§1)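 From the Consortium for Functional Glycomics database, 3228 arrays were curated, keeping only those whose protein sequence was available. Binding is given as a within-array Z-score averaged across arrays sharing a protein sequence and across linkers. Negative Z-scores can be read as non-binding.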
# [2] = target: Fuc(a1-2)Gal(b1-3)GlcNAc6S
# Summary of the method: as §1
# [3] = target: Fuc(a1-2)Gal(b1-3)[Fuc(a1-4)]GlcNAc
# Summary of the method: as §1
# [4] = target: Fuc(a1-2)Gal(b1-3)[Fuc(a1-4)]GlcNAc(b1-3)[Gal(b1-4)GlcNAc(b1-6)]Gal(b1-4)Glc
# Summary of the method: as §1
# [5] = target: Fuc(a1-2)Gal(b1-4)GlcNAc(b1-2)Man(a1-3)[Fuc(a1-2)Gal(b1-4)GlcNAc(b1-2)Man(a1-6)]Man(b1-4)GlcNAc(b1-4)GlcNAc
# Summary of the method: as §1
# [6] = target: Fuc(a1-2)Gal(b1-4)[Fuc(a1-3)]GlcNAc(b1-3)GalNAc
# Summary of the method: as §1
# [7] = target: Fuc(a1-2)Gal3S(b1-4)GlcNAc
# Summary of the method: as §1
# [8] = target: Fuc(a1-2)[Gal(a1-3)]Gal(b1-3)GalNAc(b1-3)Gal(a1-4)Gal(b1-4)Glc
# Summary of the method: as §1
# [9] = target: Fuc(a1-2)[Gal(a1-3)]Gal(b1-4)GlcNAc(b1-2)Man(a1-3)[Fuc(a1-2)[Gal(a1-3)]Gal(b1-4)GlcNAc(b1-2)Man(a1-6)]Man(b1-4)GlcNAc(b1-4)GlcNAc
# Summary of the method: as §1
# [10] = target: Fuc(a1-2)[GalNAc(a1-3)]Gal(b1-4)GlcNAc(b1-2)Man(a1-3)[Fuc(a1-2)[GalNAc(a1-3)]Gal(b1-4)GlcNAc(b1-2)Man(a1-6)]Man(b1-4)GlcNAc(b1-4)GlcNAc
# Summary of the method: as §1
# [11] = target: Fuc(a1-3)[Gal(b1-4)]GlcNAc(b1-6)GalNAc
# Summary of the method: as §1
# [12] = target: Gal(a1-3)Gal(b1-4)GlcNAc(b1-2)Man(a1-3)[Gal(a1-3)Gal(b1-4)GlcNAc(b1-2)Man(a1-6)]Man(b1-4)GlcNAc(b1-4)GlcNAc
# Summary of the method: as §1
# [13] = target: Gal(a1-3)[Gal(a1-4)]Gal(b1-4)GlcNAc
# Summary of the method: as §1
# [14] = target: Gal(a1-4)Gal(b1-3)GlcNAc(b1-2)Man(a1-3)[Gal(a1-4)Gal(b1-3)GlcNAc(b1-2)Man(a1-6)]Man(b1-4)GlcNAc(b1-4)GlcNAc
# Summary of the method: as §1
# [15] = target: Gal(b1-4)Gal
# Summary of the method: as §1
# [16] = target: Gal(b1-4)GlcNAc(b1-2)[Gal(b1-4)GlcNAc(b1-4)]Man(a1-3)[GlcNAc(b1-4)][Gal(b1-4)GlcNAc(b1-2)Man(a1-6)]Man(b1-4)GlcNAc(b1-4)GlcNAc
# Summary of the method: as §1
# [17] = target: Gal(b1-4)GlcNAc(b1-3)Gal(b1-3)GalNAc
# Summary of the method: as §1
# [18] = target: Gal(b1-4)GlcNAc(b1-3)Gal(b1-4)Glc
# Summary of the method: as §1
# [19] = target: Gal(b1-4)GlcNAc(b1-3)Gal(b1-4)GlcNAc(b1-2)Man(a1-3)[Gal(b1-4)GlcNAc(b1-3)Gal(b1-4)GlcNAc(b1-2)Man(a1-6)]Man(b1-4)GlcNAc(b1-4)[Fuc(a1-6)]GlcNAc
# Summary of the method: as §1
# [20] = target: Gal(b1-4)GlcNAc(b1-3)Gal(b1-4)GlcNAc(b1-3)Gal(b1-4)GlcNAc(b1-2)Man(a1-3)[Gal(b1-4)GlcNAc(b1-3)Gal(b1-4)GlcNAc(b1-3)Gal(b1-4)GlcNAc(b1-2)Man(a1-6)]Man(b1-4)GlcNAc(b1-4)GlcNAc
# Summary of the method: as §1
# [21] = target: Gal(b1-4)GlcNAc(b1-3)Gal(b1-4)GlcNAc(b1-3)Gal(b1-4)GlcNAc(b1-3)Gal(b1-4)GlcNAc(b1-3)Gal(b1-4)GlcNAc(b1-2)[Gal(b1-4)GlcNAc(b1-3)Gal(b1-4)GlcNAc(b1-3)Gal(b1-4)GlcNAc(b1-3)Gal(b1-4)GlcNAc(b1-3)Gal(b1-4)GlcNAc(b1-6)]Man(a1-6)[Gal(b1-4)GlcNAc(b1-3)Gal(b1-4)GlcNAc(b1-3)Gal(b1-4)GlcNAc(b1-3)Gal(b1-4)GlcNAc(b1-3)Gal(b1-4)GlcNAc(b1-2)Man(a1-3)]Man(b1-4)GlcNAc(b1-4)[Fuc(a1-6)]GlcNAc
# Summary of the method: as §1
# [22] = target: Gal(b1-4)GlcNAc(b1-3)GalNAc
# Summary of the method: as §1
# [23] = target: Gal(b1-4)GlcNAc(b1-6)[Gal(b1-3)]GalNAc
# Summary of the method: as §1
# [24] = target: Gal4S6S(b1-4)GlcNAc
# Summary of the method: as §1
# [25] = target: GalNAc(a1-3)Gal
# Summary of the method: as §1
# [26] = target: GlcNAc(b1-3)Fuc
# Summary of the method: as §1
# [27] = target: GlcNAc(b1-3)Gal(b1-4)GlcNAc(b1-3)Gal(b1-4)GlcNAc
# Summary of the method: as §1
# [28] = target: GlcNAc(b1-3)[GlcNAc(b1-4)][GlcNAc(b1-6)]GlcNAc
# Summary of the method: as §1
# [29] = target: GlcNAc(b1-4)Gal(b1-4)GlcNAc
# Summary of the method: as §1
# [30] = target: GlcNAc(b1-4)GlcNAc
# Summary of the method: as §1
# [31] = target: GlcNAc(b1-4)GlcNAc(b1-4)GlcNAc
# Summary of the method: as §1
# [32] = target: Kdn(a2-3)Gal(b1-4)GlcNAc
# Summary of the method: as §1
# [33] = target: Man(a1-3)[Man(a1-6)]Man(b1-4)GlcNAc(b1-4)GlcNAc
# Summary of the method: as §1
# [34] = target: MurNAc(b1-4)GlcNAc
# Summary of the method: as §1
# [35] = target: Neu5Ac(a2-3)Gal(b1-3)GalNAc
# Summary of the method: as §1
# [36] = target: Neu5Ac(a2-3)Gal(b1-3)GlcNAc(b1-2)Man
# Summary of the method: as §1
# [37] = target: Neu5Ac(a2-3)Gal(b1-3)GlcNAc(b1-2)Man(a1-3)[GlcNAc(b1-4)][Neu5Ac(a2-3)Gal(b1-3)GlcNAc(b1-2)Man(a1-6)]Man(b1-4)GlcNAc(b1-4)GlcNAc
# Summary of the method: as §1
# [38] = target: Neu5Ac(a2-3)Gal(b1-3)[Fuc(a1-4)]GlcNAc
# Summary of the method: as §1
# [39] = target: Neu5Ac(a2-3)Gal(b1-3)[Fuc(a1-4)]GlcNAc(b1-3)Gal(b1-4)[Fuc(a1-3)]GlcNAc
# Summary of the method: as §1
# [40] = target: Neu5Ac(a2-3)Gal(b1-3)[GlcNAc(b1-6)]GalNAc
# Summary of the method: as §1
# [41] = target: Neu5Ac(a2-3)Gal(b1-4)GlcNAc(b1-2)Man
# Summary of the method: as §1
# [42] = target: Neu5Ac(a2-3)Gal(b1-4)GlcNAc(b1-3)Gal
# Summary of the method: as §1
# [43] = target: Neu5Ac(a2-3)Gal(b1-4)GlcNAc(b1-3)Gal(b1-4)GlcNAc
# Summary of the method: as §1
# [44] = target: Neu5Ac(a2-3)Gal(b1-4)[Fuc(a1-3)]GlcNAc(b1-6)[Gal(b1-3)]GalNAc
# Summary of the method: as §1
# [45] = target: Neu5Ac(a2-6)Gal(b1-4)GlcNAc(b1-2)Man(a1-3)[Gal(b1-4)GlcNAc(b1-2)Man(a1-6)]Man(b1-4)GlcNAc(b1-4)GlcNAc
# Summary of the method: as §1
# [46] = target: Neu5Ac(a2-6)Gal(b1-4)GlcNAc(b1-2)Man(a1-3)[GlcNAc(b1-2)Man(a1-6)]Man(b1-4)GlcNAc(b1-4)GlcNAc
# Summary of the method: as §1
# [47] = target: Neu5Ac(a2-6)Gal(b1-4)GlcNAc(b1-2)Man(a1-3)[Neu5Ac(a2-6)Gal(b1-4)GlcNAc(b1-2)Man(a1-6)]Man(b1-4)GlcNAc(b1-4)GlcNAc
# Summary of the method: as §1
# [48] = target: Neu5Ac(a2-6)Gal(b1-4)GlcNAc(b1-3)Gal(b1-4)GlcNAc(b1-2)Man(a1-3)[Neu5Ac(a2-6)Gal(b1-4)GlcNAc(b1-3)Gal(b1-4)GlcNAc(b1-2)Man(a1-6)]GalNAc
# Summary of the method: as §1
# [49] = target: Neu5Ac(b2-6)Gal(b1-4)GlcNAc
# Summary of the method: as §1
# [50] = target: Neu5Gc(a2-6)Gal(b1-4)GlcNAc
# Summary of the method: as §1
# [51] = target: Neu5Gc(a2-8)Neu5Gc(a2-3)Gal(b1-4)GlcNAc
# Summary of the method: as §1
binder,measurement,setting,value
LecRKVI.2 (protein) RTTTNFAFRGFNGNQSKIRIEGAAMIKPDGLLRLTDRKSNVTGTAFYHKPVRLLNRNSTNVTIRSFSTSFVFVIIPSSSSNKGFGFTFTLSPTPYRLNAGSAQYLGVFNKENNGDPRNHVFAVEFDTVQGSRDDNTDRIGNDIGLNYNSRTSDLQEPVVYYNNDDHNKKEDFQLESGNPIQALLEYDGATQMLNVTVYPARLGFKPTKPLISQHVPKLLEIVQEEMYVGFTASTGKGQSSAHYVMGWSFSSGGERPIADVLILSELPPPPPNKAKKEGLNS,glycan array binding signal (z-score),[1],-0.133
same,glycan array binding signal (z-score),[2],-0.436
same,glycan array binding signal (z-score),[3],-0.312
same,glycan array binding signal (z-score),[4],-0.205
same,glycan array binding signal (z-score),[5],3.27
same,glycan array binding signal (z-score),[6],4.76
same,glycan array binding signal (z-score),[7],-0.468
same,glycan array binding signal (z-score),[8],-0.403
same,glycan array binding signal (z-score),[9],0.276
same,glycan array binding signal (z-score),[10],4.57
same,glycan array binding signal (z-score),[11],3.86
same,glycan array binding signal (z-score),[12],3.09
same,glycan array binding signal (z-score),[13],-0.211
same,glycan array binding signal (z-score),[14],5.85
same,glycan array binding signal (z-score),[15],-0.396
same,glycan array binding signal (z-score),[16],-0.319
same,glycan array binding signal (z-score),[17],-0.047
same,glycan array binding signal (z-score),[18],-0.296
same,glycan array binding signal (z-score),[19],3.44
same,glycan array binding signal (z-score),[20],6.91
same,glycan array binding signal (z-score),[21],0.566
same,glycan array binding signal (z-score),[22],-0.373
same,glycan array binding signal (z-score),[23],1.83
same,glycan array binding signal (z-score),[24],-0.352
same,glycan array binding signal (z-score),[25],3.89
same,glycan array binding signal (z-score),[26],-0.233
same,glycan array binding signal (z-score),[27],-0.415
same,glycan array binding signal (z-score),[28],-0.429
same,glycan array binding signal (z-score),[29],-0.256
same,glycan array binding signal (z-score),[30],-0.232
same,glycan array binding signal (z-score),[31],-0.408
same,glycan array binding signal (z-score),[32],-0.49
same,glycan array binding signal (z-score),[33],-0.376
same,glycan array binding signal (z-score),[34],-0.279
same,glycan array binding signal (z-score),[35],-0.423
same,glycan array binding signal (z-score),[36],-0.335
same,glycan array binding signal (z-score),[37],-0.407
same,glycan array binding signal (z-score),[38],-0.318
same,glycan array binding signal (z-score),[39],-0.388
same,glycan array binding signal (z-score),[40],-0.402
same,glycan array binding signal (z-score),[41],-0.25
same,glycan array binding signal (z-score),[42],-0.323
same,glycan array binding signal (z-score),[43],-0.162
same,glycan array binding signal (z-score),[44],3.09
same,glycan array binding signal (z-score),[45],0.37
same,glycan array binding signal (z-score),[46],-0.274
same,glycan array binding signal (z-score),[47],0.07
same,glycan array binding signal (z-score),[48],3.81
same,glycan array binding signal (z-score),[49],-0.393
same,glycan array binding signal (z-score),[50],-0.356
same,glycan array binding signal (z-score),[51],-0.395
